# Laboratory results: PubChem BioAssay AID434989 (The Scripps Research Institute Molecular Screening Center, 2010)
# The whole screen tested about 330,000 compounds, of which about 1,400 (0.42%) were called active.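 The calls were made as follows: active = inhibition above its plate's threshold, mean inhibition of all tested compounds on the plate plus 3 SD (cut at about 37% in these data); inactive = the rest.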 This excerpt belongs to a sample that is enriched for actives.
# Molecular target: Orexin/Hypocretin receptor type 1 (Homo sapiens) (UniProt O43613)
# Sequence (O43613 whole entry, looked up): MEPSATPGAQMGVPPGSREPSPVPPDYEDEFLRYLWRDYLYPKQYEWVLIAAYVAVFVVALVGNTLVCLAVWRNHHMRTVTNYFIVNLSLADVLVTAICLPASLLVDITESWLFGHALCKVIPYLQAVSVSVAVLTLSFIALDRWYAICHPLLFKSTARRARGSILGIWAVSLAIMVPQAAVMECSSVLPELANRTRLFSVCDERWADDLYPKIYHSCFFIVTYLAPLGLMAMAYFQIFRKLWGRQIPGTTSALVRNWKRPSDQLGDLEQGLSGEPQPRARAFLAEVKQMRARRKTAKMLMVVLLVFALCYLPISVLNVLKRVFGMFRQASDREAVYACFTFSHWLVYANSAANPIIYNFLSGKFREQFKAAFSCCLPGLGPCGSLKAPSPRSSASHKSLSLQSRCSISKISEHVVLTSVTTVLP
# Test: blockers of orexin-A calcium signaling via HCRTR1 – fluorescence, CHO/OX1R cells, Fluo-8 calcium, primary screen (AID 434989);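 also: 0% = orexin A challenge wells and 100% = SB-334867-A antagonist wells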
# Conditions: Fluo-8 calcium fluorescence, at 5 µM, hits give high values
row,Compound,inhibition
1,C#CCOCCOCCOCCNc1nc(N2CCN(C(=O)[C@H](CCC(=O)O)n3cc(CN)nn3)CC2)nc(N2CCN(C(=O)[C@H](CCC(=O)O)n3cc(CN)nn3)CC2)n1,-6.85% (inactive)
2,CCN(CC)c1ccc(/C=N/NC(=O)c2cnccn2)c(O)c1,48.7% (active)
3,CCN(CC(=O)NC(C)C)C(=O)c1cc(S(=O)(=O)N2CCCCC2)ccc1N1CCCCC1,-37.7% (inactive)
4,Cc1ccc(C)c(S(=O)(=O)N2CCN(c3ncnc4sccc34)CC2)c1,51.7% (active)
5,c1ccc(-c2cc(-c3ccccc3)[nH]n2)cc1,-9.86% (inactive)
6,O=C1/C(=C\c2ccsc2)NC(=S)N1c1ccccc1,-19.5% (inactive)
7,O=C(Nc1nccs1)C1CCCN1S(=O)(=O)c1cccc2cccnc12 (configuration not stated),-11.2% (inactive)
8,Cn1c(N)c(C(=O)COC(=O)c2ccc3ccccc3c2)c(=O)n(C)c1=O,51.1% (active)
9,CCC(C(=O)Nc1ccc(C(C)C)cc1)c1ccccc1 (configuration not stated),62.9% (active)
10,O=C(Nc1ccc2ccccc2c1)Nc1ccc2snnc2c1,41.4% (active)
11,CN(C)C(=O)CCc1ccc2c3c([nH]c2c1)[C@]1(C)[C@@H](C(=O)N2CCOCC2)C[C@H](CC(=O)NCCc2ccccn2)C(=O)N1CC3,-9.61% (inactive)
12,COc1ccc(S(=O)(=O)Nc2cccc3c2O[C@H](CN(C)S(=O)(=O)c2ccc(OC)cc2)[C@@H](C)CN([C@H](C)CO)C3=O)cc1,-20.8% (inactive)
13,COCCNC(=S)N/N=C/c1c(C)[nH]c2ccccc12,-0.83% (inactive)
14,Cc1cccc(C(=O)N[C@H](C(=O)NCc2cccs2)C(C)C)c1,-7.31% (inactive)
15,COC(=O)c1cccc(NC(=O)c2cccc(N3C(=O)CCC3=O)c2)c1,13.2% (inactive)
16,CC[C@]1(C(=O)OC)[C@H]2C(=O)N(Cc3ccccc3)C(=O)[C@H]2[C@H]2CN=C(SCc3ccc(C#N)cc3)N21,-5.92% (inactive)
17,N#CC(=C1SC=CS1)c1nc(-c2ccccc2)cs1,89.5% (active)
18,Cc1cc(N2CCCC2)ccc1NC(=O)COc1ccc(Cl)cc1,23.4% (inactive)
19,Cc1ccc(S(=O)(=O)N(C)c2ccc(OCC(=O)OCc3ccc(C#N)cc3)cc2)cc1,0.88% (inactive)
20,Cc1c(C(=O)Nc2cccc(S(=O)(=O)N3CCOCC3)c2)oc2ccccc12,-3.24% (inactive)
21,CN(C(=O)c1cccc(NC(=O)Cc2cccc([N+](=O)[O-])c2)c1)C1CCCCC1,-12.3% (inactive)

row,Compound,inhibition
1,Cc1ccc(S(=O)(=O)N2C[C@@H]3CCCC[C@@H]3[C@@H](C)[C@H]2c2cn(Cc3ccccc3)c3ccc(F)cc23)cc1,6.16% (inactive)
2,CNS(=O)(=O)c1ccc(N2CCCC2=O)c([N+](=O)[O-])c1,-6.08% (inactive)
3,CN(c1ccccc1)S(=O)(=O)c1cccc(NC(=O)Cc2ccc(Cl)cc2)c1,42.1% (active)
4,COC(=O)[C@]1(Cc2ccccc2)N[C@H](CN(C)S(=O)(=O)c2ccc(OC(F)(F)F)cc2)[C@@H]2C(=O)N(C)C(=O)[C@@H]21,-30.2% (inactive)
5,C[C@H](CO)N1C[C@H](C)[C@@H](CN(C)S(=O)(=O)c2ccc(F)cc2)Oc2c(NC(=O)Nc3ccccc3)cccc2C1=O,-5.33% (inactive)
6,OC(CNCCc1ccc(Cl)cc1Cl)COc1ccccc1 (configuration not stated),-12.8% (inactive)
7,C[C@H](CO)N1C[C@H](C)[C@@H](CN(C)Cc2ccc(-c3ccccc3)cc2)Oc2ccc(NC(=O)Cn3cnnn3)cc2C1=O,-7.92% (inactive)
8,Cc1ccccc1OCC(=O)Nc1ccc2c(c1)ncn2C,-11.8% (inactive)
9,S=C(NCC1COc2ccccc2O1)Nc1ccc(Br)cc1 (configuration not stated),15.9% (inactive)
10,COc1cc(/C=C2/SC(=S)N(Cc3ccccc3)C2=O)cc(OC)c1O,31.2% (inactive)
11,CCCc1nc2c(c(=O)c3ccccc3n2C)c(=O)n1-c1cc(C)cc(C)c1,-30.9% (inactive)
12,COc1ccc2nc3n(c(=O)c2c1)-c1ccc(Cl)cc1C(=O)NC3Cc1ccccc1 (configuration not stated),-24.8% (inactive)
13,COC(=O)c1ccc(C)c(NC(=O)Cn2c(C)csc2=O)c1,-20% (inactive)
14,COc1ccc2[nH]c3c(c2c1)CCN1C(=O)C(CC(=O)NCCCN(C)C)C[C@H](C(=O)N2CCOCC2)[C@@]31CCC1CCCC1 (some centres not stated),-21.8% (inactive)
15,O=C(Nc1cc(S(=O)(=O)N2CCOCC2)ccc1N1CCOCC1)c1c(F)cccc1Cl,-20% (inactive)
16,O=C(COC(=O)COc1cccc(F)c1)NCC1CCCCC1,-16.8% (inactive)
17,COc1ccc(C2=Nn3c(nnc3-c3ccccc3OC)SC2)cc1OC1CCCC1,-19.5% (inactive)
18,O=C(NCCc1ccco1)c1ccc(OCc2cn3ccccc3n2)cc1,-20.6% (inactive)
19,CCc1ccccc1OCC(=O)Nc1ccc(C)c(S(=O)(=O)N2CCCCCC2)c1,71.1% (active)
20,CC(C)(C)OC(=O)C[C@@H]1C/C=C\C[C@@H](CC(=O)N[C@H](CO)Cc2ccccc2)C(=O)NCCOC1=O,2.53% (inactive)
21,Cc1ccc([C@@H]2CC=C(C(=O)O)[C@H](c3cccc(Cl)c3)N2S(=O)(=O)c2ccc(C)cc2)cc1,10.8% (inactive)

row,Compound,inhibition
1,CCOC(=O)N1CCN(C(=O)CSc2nc(=O)n3cccc(C)c3n2)CC1,-4.53% (inactive)
2,c1ccc2c(c1)OCC(CNc1ncnc3nc[nH]c13)O2 (configuration not stated),90.5% (active)
3,Cc1cc(C)cc(NC(=O)C2CCCN2S(=O)(=O)c2cccc3cccnc23)c1 (configuration not stated),104% (active)
4,CCOC(=O)C1=CN(Cc2ccc(Br)cc2)S(=O)(=O)N(C)C1C (configuration not stated),-12.4% (inactive)
5,O=C(CSc1nnc(-c2ccncc2)o1)Nc1cccc(Cl)c1,-0.1% (inactive)
6,CC[C@]12c3[nH]c4ccc(OC)cc4c3CCN1C(=O)C(CC(=O)NCCN1CCOCC1)C[C@@H]2C(=O)N1CCN(C(=O)C2CC2)CC1 (some centres not stated),-6.98% (inactive)
7,CCOC(=O)C1=C(C)N(C[C@@H]2CC[C@@H](Cc3ccc(-c4ccccc4)cc3)O2)C(=O)NC1c1ccc([N+](=O)[O-])cc1 (some centres not stated),-13% (inactive)
8,CCNC(=O)N(CC)C[C@H]1N[C@@](CC)(C(=O)OC)[C@H]2C(=O)N(Cc3ccccc3)C(=O)[C@@H]12,4.29% (inactive)
9,Cc1ccc(S(=O)(=O)NC[C@H]2O[C@@H](n3cnc4c(N)ncnc43)[C@H](O)[C@@H]2O)s1,-0.44% (inactive)
10,O=C(CNC(=O)c1ccccc1)Oc1ccc([N+](=O)[O-])cc1,-4.15% (inactive)
11,Cc1noc(C)c1S(=O)(=O)N(C)C[C@H]1Oc2ccc(NC(=O)C3CCCCC3)cc2C(=O)N([C@H](C)CO)C[C@@H]1C,-7.01% (inactive)
12,Cc1cc(N2CCCC2=O)cc(C)c1S(N)(=O)=O,44.7% (active)
13,COc1cccc(CC(=O)OCC(=O)NCc2ccc3c(c2)OCO3)c1,-9.44% (inactive)
14,C/C(N)=C(/C#N)C(=O)COC(=O)c1cc(-c2ccc(C)cc2)nc2ccccc12,47.2% (active)
15,CCN(CC)CCCNC(=O)CCc1ccccc1,-15% (inactive)
16,C=CCn1c(SCC(=O)Nc2nc3ccccc3s2)nnc1-c1ccccc1O,68% (active)
17,COc1ccc(NC(=O)C2CCCN(S(=O)(=O)c3cccc4cccnc34)C2)cc1OC (configuration not stated),-27.1% (inactive)
18,Cc1ccc(O)c(NC(=O)COc2cc(C)ccc2C)c1,2.38% (inactive)
19,Cc1ccc(-n2[nH]c(C)c(/C=N/NC(=O)c3cccc([N+](=O)[O-])c3)c2=O)cc1C,7.53% (inactive)
20,NC(N)=N/N=C/c1ccc(OCc2ccc(Cl)cc2Cl)cc1,60% (active)
21,COc1ccc(NS(=O)(=O)c2ccc(C(=O)Nc3c(C)n(C)n(-c4ccccc4)c3=O)cc2)cc1,1.25% (inactive)

row,Compound,inhibition
1,COc1ccccc1NC(=O)COC(=O)CNC(=O)C1CCCCC1,-0.83% (inactive)
2,CCn1c(=S)[nH]c2cc(S(=O)(=O)N3CCOCC3)ccc21,-24.1% (inactive)
3,Cc1ccc(S(=O)(=O)N2[C@@H](c3cccc4ccccc34)C(C(=O)O)=C[C@H]2C(C)(C)C)cc1,-3.21% (inactive)
4,CCC(=O)N1CCN(c2ccccc2NC(=O)COc2cccc(C)c2C)CC1,-25.6% (inactive)
5,CC1O[C@H](OC2C(COC3OC(CO)C(O)[C@H](O)C3O)OC(OC3CC[C@]4(C)C(CC[C@@]5(C)[C@@H]4C=C[C@]46OC[C@@]7(CCC(C)(C)C[C@H]74)C(O)C[C@@]56C)C3(C)C)C(O)C2O)C(O)C(O)C1O (some centres not stated),-2.45% (inactive)
6,C=CC[C@H](CC(=O)NCCO)C(=O)N[C@@H](COC(=O)[C@@H](CC=C)Cc1ccc(F)cc1)Cc1c[nH]c2ccccc12,-17.6% (inactive)
7,CCC(C(=O)OCC(=O)Nc1ccc(C(=O)Nc2ccc(OC)cc2)cc1)c1ccccc1 (configuration not stated),-0.08% (inactive)
8,O=C(COc1ccc(Cl)cc1)NC(=S)Nc1ccccc1N1CCOCC1,-46.4% (inactive)
9,CN(CC(=O)Nc1ccc(OC(F)F)cc1)S(=O)(=O)/C=C/c1ccccc1,-20% (inactive)
10,COc1ccc(Nc2oc(-c3ccccc3Cl)nc2C#N)cc1,-16.2% (inactive)
11,CCC1CCCCN1C(=S)NC(=O)c1ccco1 (configuration not stated),5.19% (inactive)
12,CN(C(=O)c1cccc(NC(=O)Cc2ccc([N+](=O)[O-])cc2)c1)C1CCC1,-24% (inactive)
13,CC(C)N(C(=O)[C@H]1C[C@H](CC(=O)NC(C)(C)C)C(=O)N2CCc3c([nH]c4ccc(Cl)cc34)[C@]12C)C(C)C,-33.8% (inactive)
14,CCC(C(=O)NCc1ccc(OC)cc1)n1nc(C)n2c(cc3occc32)c1=O (configuration not stated),-43.4% (inactive)
15,CN(C(=O)CN(CCO)CC(=O)N(C)C(C)(C)Cc1ccccc1)C(C)(C)Cc1ccccc1,68.2% (active)
16,CC(C)(C)OC(=O)C[C@@H]1C/C=C\C[C@@H](CC(=O)NCCO)C(=O)N[C@H](Cc2c[nH]c3ccccc23)COC1=O,-10.6% (inactive)
17,O=C(COC(=O)COc1ccccc1F)Nc1cccc(S(=O)(=O)N2CCCCC2)c1,-27.3% (inactive)
18,O=C(NC(=S)Nc1ccc(Br)cc1F)C1CCCCC1,0.61% (inactive)
19,O=C1C=CN2CCCC2CC1 (configuration not stated),-11.6% (inactive)
